# Assay results published in PubChem BioAssay AID782 (Emory University Molecular Libraries Screening Center, 2007).
# Among all 220,000 compounds or so, about 800 (0.36%) were called active. Shown is part of a subset that was picked to be rich in actives. Unmarked numbers belong to inactive results.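 The calls were made as follows: active = inhibition above about 30% (limit read from the data); inactive = the rest.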
# Biological target: Eukaryotic translation initiation factor 4E (Mus musculus) + Eukaryotic translation initiation factor 4 gamma 1 (Homo sapiens) (UniProt P63073+Q04637)
# Sequence (P63073 whole entry, looked up, the tested form may be a part): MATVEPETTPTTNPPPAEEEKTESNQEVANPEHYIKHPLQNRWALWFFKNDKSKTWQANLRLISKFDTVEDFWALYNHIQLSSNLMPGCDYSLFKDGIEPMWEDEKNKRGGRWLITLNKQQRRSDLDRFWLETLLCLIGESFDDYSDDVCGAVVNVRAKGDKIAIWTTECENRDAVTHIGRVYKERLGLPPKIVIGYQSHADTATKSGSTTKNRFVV
# Sequence (Q04637 whole entry, looked up, the tested form may be a part): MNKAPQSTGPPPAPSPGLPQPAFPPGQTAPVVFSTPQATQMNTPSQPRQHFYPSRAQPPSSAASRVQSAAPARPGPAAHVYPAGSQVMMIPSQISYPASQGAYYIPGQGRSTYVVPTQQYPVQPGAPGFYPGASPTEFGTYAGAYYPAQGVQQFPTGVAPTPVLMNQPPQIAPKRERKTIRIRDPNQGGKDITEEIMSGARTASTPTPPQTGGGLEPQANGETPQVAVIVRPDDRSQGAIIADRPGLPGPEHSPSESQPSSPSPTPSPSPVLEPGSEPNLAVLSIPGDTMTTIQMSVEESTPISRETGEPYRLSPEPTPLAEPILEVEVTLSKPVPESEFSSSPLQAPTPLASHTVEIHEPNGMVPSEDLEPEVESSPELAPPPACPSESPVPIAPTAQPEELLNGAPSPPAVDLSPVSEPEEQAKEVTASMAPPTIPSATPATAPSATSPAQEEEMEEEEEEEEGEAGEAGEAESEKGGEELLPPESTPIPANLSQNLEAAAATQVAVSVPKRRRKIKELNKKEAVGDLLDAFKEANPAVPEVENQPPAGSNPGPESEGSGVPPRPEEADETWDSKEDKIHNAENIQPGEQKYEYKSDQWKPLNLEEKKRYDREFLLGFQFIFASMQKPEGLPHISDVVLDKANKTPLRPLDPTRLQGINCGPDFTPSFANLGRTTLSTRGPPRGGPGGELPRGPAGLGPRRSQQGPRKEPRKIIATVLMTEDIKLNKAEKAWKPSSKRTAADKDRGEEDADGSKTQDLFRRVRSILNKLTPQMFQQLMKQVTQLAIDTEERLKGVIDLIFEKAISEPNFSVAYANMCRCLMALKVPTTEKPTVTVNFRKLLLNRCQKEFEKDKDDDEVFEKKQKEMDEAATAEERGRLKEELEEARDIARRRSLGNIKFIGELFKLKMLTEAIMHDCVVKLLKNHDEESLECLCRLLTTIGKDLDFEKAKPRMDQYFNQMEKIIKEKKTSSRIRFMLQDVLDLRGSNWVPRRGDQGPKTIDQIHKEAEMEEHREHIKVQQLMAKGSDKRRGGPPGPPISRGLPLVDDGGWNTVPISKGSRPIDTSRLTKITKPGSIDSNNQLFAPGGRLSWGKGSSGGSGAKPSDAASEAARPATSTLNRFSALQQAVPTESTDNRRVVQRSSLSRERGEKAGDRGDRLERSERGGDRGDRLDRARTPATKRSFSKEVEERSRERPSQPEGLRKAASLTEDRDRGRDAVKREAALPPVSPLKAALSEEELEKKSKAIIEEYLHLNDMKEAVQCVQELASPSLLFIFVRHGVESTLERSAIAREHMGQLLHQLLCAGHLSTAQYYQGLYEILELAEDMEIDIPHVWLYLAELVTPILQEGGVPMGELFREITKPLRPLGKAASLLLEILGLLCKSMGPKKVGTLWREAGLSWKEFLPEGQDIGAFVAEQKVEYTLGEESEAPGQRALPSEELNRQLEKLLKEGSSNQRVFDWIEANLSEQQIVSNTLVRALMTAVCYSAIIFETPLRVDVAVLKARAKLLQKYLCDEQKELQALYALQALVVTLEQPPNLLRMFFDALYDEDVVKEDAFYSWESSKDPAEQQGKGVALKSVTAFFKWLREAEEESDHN
# Assay: eIF4E–eIF4G protein interaction inhibitors, primary screen, biochemical, uHTS, TR-FRET, eIF4GI fragment (AID 782);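 also: 0% = full FRET control wells and 100% = background wells lacking eIF4GI fragment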
# Settings: TR-FRET eIF4E-eIF4GI(517-606) binding, 2 h; at 21.7 µM; stronger effect = higher value
row,Compound,inhibition
1,CC(=NCC1CCCO1)c1c(O)n(-c2ccccc2)c(=O)[nH]c1=O (stereo not given),58.1% (active)
2,COc1ccc(NC(=O)N2CCC3(CC2)OCCO3)c(OC)c1,1.55%
3,Cc1ccc(-n2c(O)c(C=NCC3CCCO3)c(=O)[nH]c2=O)c(C)c1 (stereo not given),-0.86%
4,CCC(=NCCc1ccccc1)c1c(O)n(C2CCCCC2)c(=O)[nH]c1=O,-4.4%
5,CC1(C)Cc2c(C#N)c(N3CCNCC3)nc(-c3ccco3)c2CS1,-1.83%
